# Assay results published in PubChem BioAssay (NCATS).
# Inconclusive results are not listed. Values without a mark were called inactive. Calls of active or inactive are those of the source. Calls come from the whole dose curve; as a rule, active = well fitted activation curve with a large enough effect; inconclusive = small, poorly fitted or top-dose-only effect; inactive = no such curve, though single readings can be large or run the other way.
# Test: Validation screen for small molecules that induce genotoxicity in human embryonic kidney (HEK293T) cells expressing luciferase-tagged ELG1 (AID 493106); for activity change, positive = ELG1 induction: 0% is about no effect
# Conditions: luminescence; series mostly up to 46.1 µM; activity change, positive = ELG1 induction: at the top concentration
# From the text: NIH Molecular Libraries Probe Production Network [MLPCN]
# NIH Chemical Genomics Center [NCGC]
# Assay Provider: Kyungjae Myung, NHGRI, NIH
# Keywords: MLPCN, qHTS, NCGC, genotoxicity, cancer
# Cancer cells divide rapidly compared to normal cells in the body. During cell division, cancer cells need to duplicate their genome by DNA replication. The failure of genome duplication leads to cancer cells' death. Therefore, inhibitors of DNA replication could specifically kill cancer cells. Based on this concept, many chemotherapeutic agents were developed and have been used to treat cancer patients. However, there are a limited number of agents available in the clinical setting, and some of those that do exist have low efficacy and severe side effects. Therefore, if we can find the compounds that effectively block DNA replication either by directly damaging DNA or by inhibiting other cellular mechanisms, the options for cancer treatment will be broadened. With this in mind, we developed a quantitative high-throughput ELG1-luciferase reporter gene assay. Since the level of human ELG1 protein is enhanced in response to genetic stresses, increases in luciferase activity can be used to identify compounds that cause genetic stress.
# For genotoxicity screening, 2,000 cells in 5 uL/well were dispensed into white, solid-bottom 1536-well plates using a solenoid-based dispenser. Following transfer of 23 nL compound or DMSO vehicle by a pin tool, the plates were incubated 16 hr at 37 °C and 5% CO2. 5 ul ONE-Glo (Promega) was then added to each plate and following a 30 min incubation at room temperature, luciferase activity was quantified on a ViewLux CCD-based plate reader.
# Potency is the fitted concentration of half-maximal effect.
SMILES,"activity change, positive = ELG1 induction [%]",Potency
O=C(CCCN1CCC(O)(c2ccc(Cl)cc2)CC1)c1ccc(F)cc1,-11,–
CN1CCC(=C2c3ccccc3C=Cc3ccccc32)CC1,-15.2,–
N[C@@H](Cc1c[nH]c2ccc(O)cc12)C(=O)O,-3.13,–
Cc1cn([C@H]2C=C[C@@H](CO)O2)c(=O)[nH]c1=O,-6.8,–
Nc1ccn([C@H]2CC[C@@H](CO)O2)c(=O)n1,-1.5,–
Clc1ccccc1C(c1ccccc1)(c1ccccc1)n1ccnc1,-17.2,–
OCCN1CCN(CCCN2c3ccccc3Sc3ccc(C(F)(F)F)cc32)CC1,-9.18,–
Fc1ccc([C@@H]2CCNC[C@H]2COc2ccc3c(c2)OCO3)cc1,-14.3,–
Clc1ccc2c(c1)C(N1CCNCC1)=Nc1ccccc1O2,-14.4,–
CN1C(C(=O)Nc2ccccn2)=C(O)c2ccccc2S1(=O)=O,-7.22,–
Nc1nc2c(ncn2COC(CO)CO)c(=O)[nH]1,-3.04,–
CN(Cc1cnc2nc(N)nc(N)c2n1)c1ccc(C(=O)N[C@@H](CCC(=O)O)C(=O)O)cc1,-6.23,–
O=C(Nc1ccc([N+](=O)[O-])cc1Cl)c1cc(Cl)ccc1O,-9.72,–
CC(CCc1ccc(O)cc1)NCCc1ccc(O)c(O)c1 (stereo not given),-4.09,–
Cn1cnc2c1c(=O)[nH]c(=O)n2C,-3.97,–
O=C(C1CCCCC1)N1CC(=O)N2CCc3ccccc3C2C1 (stereo not given),-5.63,–
CS(=O)(=O)Nc1ccc([N+](=O)[O-])cc1Oc1ccccc1,-13.6,–
Clc1ccc(C(c2ccccc2Cl)C(Cl)Cl)cc1 (stereo not given),-11.2,–
NC12CC3CC(CC(C3)C1)C2,-8.4,–
Cc1cnc(C(=O)NCCc2ccc(S(=O)(=O)NC(=O)NC3CCCCC3)cc2)cn1,1.29,–

SMILES,"activity change, positive = ELG1 induction [%]",Potency
CC#C[C@]1(O)CC[C@H]2[C@@H]3CCC4=CC(=O)CCC4=C3[C@@H](c3ccc(N(C)C)cc3)C[C@@]21C,-15.9,–
COc1ccc2[nH]cc(CCNC(C)=O)c2c1,-3.46,–
NC(=O)OCC(COC(N)=O)c1ccccc1,-3.16,–
COc1ccc2c(c1)c(CC(=O)O)c(C)n2C(=O)c1ccc(Cl)cc1,3.13,–
CCC1(C)CC(=O)NC1=O (stereo not given),5.6,–
CC(C)NCC(O)c1ccc(O)c(O)c1 (stereo not given),8.37,–
COC(=O)Nc1nc2ccc(C(=O)c3cccs3)cc2[nH]1,–,2310 nM (active)
CC(C(=O)O)c1cccc(C(=O)c2ccccc2)c1 (stereo not given),-3.94,–
O=C1Cc2cc(CCN3CCN(c4nsc5ccccc45)CC3)c(Cl)cc2N1,-16.7,–
COc1ccccc1N1CCN(CC(O)COc2cccc3ccccc23)CC1 (stereo not given),-23.6,–
CNCCCC12CCC(c3ccccc31)c1ccccc12,-4.24,–
CN(C)CCC=C1c2ccccc2C=Cc2ccccc21,-11.9,–
CN1C2CCC1CC(OC(=O)C(CO)c1ccccc1)C2 (stereo not given),–,inactive
COc1cc2nc(N(C)CCCNC(=O)C3CCCO3)nc(N)c2cc1OC (stereo not given),-4.54,–
Cc1cc(C(C)(C)C)c(O)c(C)c1CC1=NCCN1,-10.5,–
Cc1ccc(C(=O)Nc2ccc(S(=O)(=O)O)c3cc(S(=O)(=O)O)cc(S(=O)(=O)O)c23)cc1NC(=O)c1cccc(NC(=O)Nc2cccc(C(=O)Nc3cc(C(=O)Nc4ccc(S(=O)(=O)O)c5cc(S(=O)(=O)O)cc(S(=O)(=O)O)c45)ccc3C)c2)c1,-1.29,–
CC(C)Cc1ccc(C(C)C(=O)O)cc1 (stereo not given),2.83,–
CN(C)CCOC(c1ccccc1)c1ccccc1,-7.19,–
CN(C)CCCN1c2ccccc2CCc2ccc(Cl)cc21,-15.1,–
Clc1ccc2nsnc2c1NC1=NCCN1,-11.6,–
